Lassa entry inh: qHTS for Inhibitors of binding or entry into cells for Lassa Virus. AID 540256, 2011. 1.2% of 300,000 active. Lassa virus pseudotype entry inhibition, cell reporter. Potency, µM (doses to about 37.9 µM), usual class: inhibitors; calls by dose curve; tested in HEK293 cells; further: nearly all actives have a fitted effect of over 50% in size
HCV inh: qHTS Assay for Inhibitors of Hepatitis C Virus (HCV); 3.4% of 340,000 active; Huh7.5.1 HCVcc-Cre infection, luciferase reporter, 44 h; Potency, µM (highest dose often 41.8 µM), actives largely listed as inhibitors; AID 651820, 2012
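After 44 h co-culture of compound, cells and HCVcc-Cre (~0.5 moi), substrate is added for 15 min at room temperature and luciferase measured over 15 sec. Cells were seeded at 1,000/well and pre-cultured 4 h.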
HCMV inh: qHTS Assay for inhibitors of the human cytomegalovirus (HCMV). HFF cells, HCMV-luciferase reporter, 72 h; stronger effect = lower value. 4.5% of 410,000 active. activity change, negative = inhibition, % at 57.5 µM; in the data active means activity change below about -60%; inconclusive means no clear call, values can overlap the other calls; inactive means above about -39%
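Two-dose cell screen: HFF monolayers treated with compounds and infected with luciferase-expressing HCMV at 1 PFU/cell, 72 h at 37C, then lysed for luciferase measurement.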
FMDV inh: High Throughput Screening for Foot and Mouth Disease Virus Antivirals | Potency, µM (titrated, usually from 57.9 µM), most hits filed as inhibitors | FMDV antiviral cell-based qHTS | 1.2% of 410,000 active; calls by dose curve; tested in HEK293T cells; further: read-out not given here; nearly all actives have a fitted effect of over 45% in size
MARV entry inh: qHTS for inhibitors of binding or entry into cells for Marburg Virus; Marburg virus pseudotyped entry inhibition, cell reporter; Potency, µM (highest dose often 37.8 µM), actives largely listed as inhibitors; 1.8% of 300,000 active; AID 540276, 2011; calls by dose curve; tested in HEK293 cells
FBPA Giardia inh: qHTS Assay for Inhibitors of Fructose-1,6-bisphosphate Aldolase from Giardia Lamblia; 0.71% of 290,000 active; A8B2U2; AID 2451, 2010; purified Giardia FBPA; Potency, µM (doses to about 59.6 µM), actives largely listed as inhibitors; further: nearly all actives have a fitted effect of over 55% in size
Target sequence (A8B2U2 whole entry, looked up): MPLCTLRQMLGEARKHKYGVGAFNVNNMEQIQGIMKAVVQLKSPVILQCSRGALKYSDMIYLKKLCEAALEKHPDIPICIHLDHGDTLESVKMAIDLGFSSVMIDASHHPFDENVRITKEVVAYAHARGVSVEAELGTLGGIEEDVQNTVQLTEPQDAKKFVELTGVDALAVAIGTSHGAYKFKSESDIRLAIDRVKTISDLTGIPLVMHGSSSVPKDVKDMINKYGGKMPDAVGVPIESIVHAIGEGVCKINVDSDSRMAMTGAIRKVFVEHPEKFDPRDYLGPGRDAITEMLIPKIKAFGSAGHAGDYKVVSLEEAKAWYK
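Giardia FBPA (40 nM reagent) was preincubated 10 min at RT with compound (up to 57.5 uM final), then substrate plus GAPDH/TPI/NAD/arsenate coupling system with diaphorase/resazurin was added; resorufin fluorescence (525/598 nm) was read after 20 min.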
Numbers stand for hits; . = inactive; ? = inconclusive; / = no result shown; + = active, no number; [ ] = another dose, or the depositor's remark. A selection: hits, their analogues and other compounds. The true share with any hit is near 8.3%. Unless noted, the call rests on the fitted dose curve; in most records, active means well fitted curve in the direction sought with a large enough effect; inconclusive means small, poorly fitted or top-dose-only effect, or another doubt; inactive means no such curve, though single readings can be large; an effect the other way counts as inactive or inconclusive.

SMILES	Lassa entry inh	HCV inh	HCMV inh	FMDV inh	MARV entry inh	FBPA Giardia inh
CCN(CC)CCNc1nc(-c2cccs2)c(CC(=O)O)s1	.	.	-87.2	.	?	?
S=C(NN=C(C1CC1)C1CC1)Nc1ccccc1	?	.	?	.	.	.
O=C(N/N=C/c1cccc([N+](=O)[O-])c1)c1cc(-c2ccc3c4c(cccc24)CC3)n[nH]1	/	?	?	.	/	.
CN(C)c1ccc(CNC(=O)Cn2c(-c3cccs3)cc3cc(Cl)ccc32)cc1	.	/	-71.0	.	/	/
C[C@@]1(c2ccco2)NC(=O)NC1=O	/	/	/	/	.	/
C=CCC1C=CC(Oc2ccc(OC)cc2)C(CO)O1 (centres undefined)	/	/	/	/	/	.[12.9 µM]
CN(C)c1ccc(/C=N/Nc2cccc(C(=O)O)c2)cc1	/	.	.	3.98µM	/	.
O=C(Cn1ncc2c3ccccc3n(Cc3ccccc3)c2c1=O)N1CCN(c2ncccn2)CC1	?	10µM	/	?	?	.
CCN(CC)c1ccc2c(C)cc(=O)oc2c1	/	?	.	.	/	/
CCNc1nc(NC(C)C)nc(N(C#N)Cc2ccccc2)n1	.	?	.	?	.	.
CCNc1nc(NC(C)C)nc(N(C#N)CCOc2ccc(Cl)cc2Cl)n1	.	5.01µM	.	.	.	.
O=C(NC1CCCCC1)c1ccc(-c2ccccc2F)o1	?	0.71µM	.	?	?	/
O=[N+]([O-])c1cccc(N=NN(CCO)c2cccc([N+](=O)[O-])c2)c1	.	1.1µM	.	.	.	.
Cc1cc(-c2nnc(SCCC(=O)Nc3ccccc3)o2)no1	.	.	-85.5	.	.	/
COc1ccc(Cl)cc1Cn1c(C)c(C(=O)NCc2ccc3c(c2)OCCO3)sc1=O	/	/	-72	.	/	/
CCOc1ccc(OCc2cccc(C(=O)N/N=C/c3cccnc3)c2)cc1	1.58µM	.	.	.	0.316µM	.
Cc1ccc(C)c(N2CCN(C3CCCC(C)C3)CC2)c1 (centres undefined)	?	.	.	?	5.01µM	?
Cc1cc(C)cc(NC(=O)Cn2c(=O)n(-c3ccc(C)c(C)c3)c(=O)c3oc4ccccc4c32)c1	.	/	.	.	/	/
CC(C)(C)c1ccc(C(=O)N2CCC3(CC2)CC3C(=O)NCCc2ccccn2)cc1 (centres undefined)	/	/	/	.	/	/
COC(=O)C1(C(=O)OC)CC=CCc2ccccc2[C@H]1C[N+](=O)[O-]	/	/	/	/	.	/
CCN1CSC(=S)N(Cc2ccccc2)C1	.	11.2µM	?	.	?	.
O=C(Nc1cccc(-c2nnc(-c3ccccc3)o2)c1)C1CC1	.	14µM	?	.	?	.
O=C(c1ccc(NS(=O)(=O)c2cccs2)cc1)N1CCCCC1	.	2.8µM	.	.	.	.
Cc1ccccc1C1CC(=O)Oc2cc(C)c(Br)c(C)c21 (centres undefined)	/	/	/	/	/	.
CCN(CC)CCN(C(=O)c1ccc(C(=O)OC)cc1)c1nc2ccc(Cl)cc2s1	.	/	.	.	/	/
SMILES	Lassa entry inh	HCV inh	HCMV inh	FMDV inh	MARV entry inh	FBPA Giardia inh
CCCCNc1c(-c2cccc(-c3ccc(OC)cc3)c2)nc2cc(C)ccn12	/	11.2µM	-102.4	25.1µM	/	/
CCOc1ccccc1C1C(C(=O)Nc2ccccc2)=C(C)Nc2nc(SCC(=O)c3ccc(C)cc3)nn21 (centres undefined)	.	/	-71.7	.	/	/
Cc1ccc(N(C(=O)CNC(=O)c2ccco2)C(C(=O)NC2CCCC2)c2ccncc2)cc1C (centres undefined)	/	.	-67	.	.	.
COc1ccc(C2NC(=O)N(C)C3=C2C(=O)N(c2cccc(Cl)c2)C3)cc1 (centres undefined)	.	/	.	.	.	/
Cc1noc(C)c1-c1nccc(N2CCN(C)CC2)n1	/	/	/	.	/	.
CN(C)S(=O)(=O)c1cccc(C(=O)Nc2ccc(N3CCOCC3)cc2)c1	.	?	-79.0	.	.	.
COc1cccc([C@H]2C(C(=O)c3sc(C)nc3C)=C(O)C(=O)N2CCN2CCOCC2)c1OC	/	/	/	/	.	/
C[C@@H]1CC[C@H]2C(=O)N(CC3CCCCC3)C[C@H](O)CN2[C@@H]1c1ccc(Br)cc1	/	/	/	/	.	/
Cc1nn(-c2ccccc2)c(C)c1/C=N/NC(=O)CSc1nnc(SCc2ccccc2Cl)s1	2.1µM	?	.	.	?	.
CCN(CC)c1ccc(NC(=O)c2cnccn2)cc1S(=O)(=O)Nc1ccc(OC)cc1	?	8.91µM	.	.	?	.
